Screening data (PubChem)
This is a sample that favours compounds with a hit; in the whole collection about 11% have one here.
HEK cytotox: cytotoxic compounds in HEK 293 cells; HEK 293 viability, ATP luminescence (CellTiter-Glo), 48-72 h; Potency, µM (highest dose often 115 µM), without a hit: top-dose activity change, negative = cytotoxicity, most hits filed as inhibitors; 94,000 compounds, 6.6% hits; AID 1345083; also: nearly all actives have a fitted effect of over 60% in size
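Cytotoxicity was scored by loss of ATP-coupled luminescence (CellTiter-Glo) in HEK 293 cells. Compound treatment ran 48 or 72 hr at 37 degree Celsius, 5% CO2, 95% humidity.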
3T3 cytotox: kills NIH 3T3 cells; Potency, µM (titrated, usually from 96.7 µM), for inactives: at the highest dose activity change, negative = cytotoxicity, most hits filed as inhibitors; AID 1345082; NIH 3T3 viability, CellTiter-Glo ATP luminescence, 48-72 h; 94,000 compounds, 4.3% hits; also: nearly all actives have a fitted effect of over 55% in size
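Mouse fibroblast NIH 3T3 cells, 400 per well, received compound via pintool and were incubated for 48 or 72 hr prior to CellTiter-Glo ATP luminescence measurement.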
FLuc inh: blocks purified firefly luciferase enzyme activity; P08659; purified P. pyralis luciferase, luminescence, biochemical; Potency, µM (doses to about 115 µM), actives largely listed as inhibitors; 76,000 compounds, 2.5% hits; AID 1347043; also: nearly all actives have a fitted effect of over 65% in size
Target sequence (P08659 whole entry, looked up): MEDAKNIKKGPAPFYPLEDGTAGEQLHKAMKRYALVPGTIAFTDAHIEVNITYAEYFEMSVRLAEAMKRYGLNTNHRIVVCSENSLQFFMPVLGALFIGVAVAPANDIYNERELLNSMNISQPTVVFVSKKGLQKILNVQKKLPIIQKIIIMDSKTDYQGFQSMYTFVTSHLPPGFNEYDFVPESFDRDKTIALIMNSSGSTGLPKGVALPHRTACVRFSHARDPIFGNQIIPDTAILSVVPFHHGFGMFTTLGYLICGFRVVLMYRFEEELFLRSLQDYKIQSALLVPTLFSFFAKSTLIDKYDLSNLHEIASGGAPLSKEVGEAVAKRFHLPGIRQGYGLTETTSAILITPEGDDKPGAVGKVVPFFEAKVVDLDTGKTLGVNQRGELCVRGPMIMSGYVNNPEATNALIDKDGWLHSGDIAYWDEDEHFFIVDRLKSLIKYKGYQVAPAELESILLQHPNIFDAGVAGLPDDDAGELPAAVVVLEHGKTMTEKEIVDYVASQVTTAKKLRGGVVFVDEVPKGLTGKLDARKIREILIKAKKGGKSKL
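Purified P. pyralis luciferase (10nM final) in 50mM Tris acetate pH 7.5, 10mM Mg acetate, 0.01% Tween-20, 0.05% BSA with 10uM D-luciferin and 10uM ATP. Compounds titrated qHTS. Luminescence imaged on CCD.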
NPR1 antag: blocks ANP-stimulated signaling of human Npr1 receptor. AID 1347048. P16066. 76,000 compounds, 1.6% hits. Potency, µM (titrated, usually from 46.3 µM), without a hit: at the highest dose activity change, negative = inhibition, actives largely listed as inhibitors. HEK293 hNpr1 GloSensor cGMP, ANP-stimulated luminescence; calls by dose curve; also: nearly all actives have a fitted effect of over 60% in size
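HEK293 cells stably expressing human Npr1 and cGMP GloSensor pGS-40F, loaded 2 h with 2% GloSensor reagent, given compound 30 min at room temperature. Luminescence read before and 20 min after 0.1 nM hNppA.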
Numbers without * were called inactive; i = inactive; ? = inconclusive; . = no result given; [ ] = dose if it differs, or a comment. Unless noted, calls follow the shape of the dose curve; as a rule, active = well fitted curve in the direction sought with a large enough effect; inconclusive = small, poorly fitted or top-dose-only effect, or another doubt; inactive = no such curve, though single readings can be large; an effect the other way counts as inactive or inconclusive. % is scaled to controls: 0 for no effect and ±100 for the full control effect; potency is read from the fitted curve at half-maximal effect.

SMILES	HEK cytotox	3T3 cytotox	FLuc inh	NPR1 antag
Cc1nc(-c2cccs2)cc([C@H]2CN3CC[C@H]2C[C@@H]3COC(=O)Nc2cccc(C(F)(F)F)c2)n1	11µM*	?	i	?
COc1ccc(OC)c(S(=O)(=O)NC[C@H]2C[C@@H]3CCN2C[C@@H]3c2cc(-c3ccc(F)cc3)nn2C)c1	28µM*	?	i	-20%
COc1cc2c(cc1CCc1ccccc1)N(C(=O)COc1ccccc1)CC21CCN(C(C)=O)CC1	-25%	?	i	-2%
O=C1NC[C@H]2CN(Cc3ccccc3)CCN12	-18%[230 µM]	-13%[174 µM]	i	0%[70.6 µM]
COc1ccccc1-c1cc([C@H]2CN3CC[C@H]2C[C@@H]3COC(=O)Nc2cccc(C(C)=O)c2)nc(C)n1	89µM*	?	i	-11%
CCOCC(=O)N1CCC2(CC1)c1nccn1-c1ccccc1CN2CC(C)C	?	i	i	-4%
COc1cc2c(cc1CCc1ccccc1)N([S+](=O)([O-])c1ccc3c(c1)CCO3)CC21CCN(C(C)=O)CC1	?	25µM*	i	-3%
COc1cc2c(cc1OCC1CC1)NC(=O)C21CCN(Cc2ccncc2)CC1	?	-26%[138 µM]	i	4%[70.6 µM]
COc1cc2c(cc1OC1CCCC1)NC(=O)C21CCN(Cc2cccc(O)c2)CC1	89µM*	25µM*	i	-9%[70.6 µM]
COc1cc2c(cc1OCC1CC1)NC(=O)C21CCN(c2nc(C)cnc2C)CC1	?	?	i	5%[70.6 µM]
O=C(c1cnccn1)N1C[C@@H]2C[C@H](C1)c1ccc(-c3cccc(C(F)(F)F)c3)c(=O)n1C2	-12%	-5%	i	6%
Cc1nc(-c2ccc(C(F)(F)F)cc2)cc([C@H]2CN3CC[C@H]2C[C@@H]3CNS(C)(=O)=O)n1	?	40µM*	i	1%
CN1CCN(C(=O)Cc2c[nH]c3ncc(-c4cccc(O)c4)cc23)CC1	-7%[172 µM]	89µM*	?	4%[70.6 µM]
CCOC(=O)[C@H]1CN(C(=O)c2ccccc2)[C@]2(C)C(=O)N(CC3CC3)c3ccccc3[C@H]12	?	-26%[46.1 µM]	.	.
COc1cc2c(cc1OC1CCCC1)NC(=O)C21CCN(c2ccnc(C)n2)CC1	?	79µM*	i	-10%[70.6 µM]
Cn1nc(-c2ccccc2)cc1[C@H]1CN2CC[C@H]1C[C@@H]2CNS(=O)(=O)Cc1ccccc1	79µM*	79µM*	i	6%
OC[C@@H]1[C@H]2CN(C3CCCCCC3)CCN2C[C@H]1c1ccccc1	-17%	?	.	.
C=CCN(C)C(=O)[C@H]1CN2CCC1C[C@@H]2Cn1cc(CO)nn1 (some centres undefined)	?	-34%[174 µM]	i	-1%[70.6 µM]
CCOC(=O)[C@H]1CN(C(=O)c2ccc(SC)cc2)[C@]2(C)C(=O)N(C)c3ccccc3[C@H]12	?	-27%[46.1 µM]	.	.
CCOC(=O)[C@H]1CN(S(=O)(=O)c2ccccc2)[C@]2(C)C(=O)N(CC(=O)N(C)C)c3ccccc3[C@H]12	-22%[57.5 µM]	?	.	.
COc1cc2c(cc1OCc1ccccc1)N(C(=O)COc1ccccc1)CC21CCN(C)CC1	28µM*	22µM*	i	0%
C#C[C@H]1CN2CC[C@H]1C[C@@H]2COC(=O)Nc1ccc(C(C)(C)C)cc1	?	79µM*	i	-1%[70.6 µM]
Cc1noc(C)c1CCN1CCC2(C1)C(=O)N(C)C(=O)N2C (centres undefined)	3%	-11%	.	.
Cn1nc(-c2ccccc2)cc1[C@H]1CN2CC[C@H]1C[C@@H]2CNS(=O)(=O)c1cccs1	?	?	i	-16%[70.6 µM]
O=S(=O)(NC[C@H]1C[C@@H]2CCN1C[C@@H]2CN1CCOCC1)c1ccccc1	1%[172 µM]	4%[174 µM]	i	2%[70.6 µM]
SMILES	HEK cytotox	3T3 cytotox	FLuc inh	NPR1 antag
COc1cc2c(cc1OCC1CC1)NC(=O)C21CCN(c2ccnc(C)n2)CC1	79µM*	?	i	-7%[70.6 µM]
COc1cc2c(cc1OC1CCCC1)NC(=O)C21CCN(Cc2ccncc2)CC1	?	?	i	-6%[70.6 µM]
COc1cc2c(cc1OCc1ccncc1)NC(=O)C21CCN(Cc2ccccc2)CC1	100µM*	79µM*	i	-27%[70.6 µM]
Cc1cc(S(=O)(=O)N2[C@H]3CC[C@@H]2c2cnc(-c4ccccc4)nc2C3)ccc1F	-7%	-3%	i	1%
COc1ccc(-c2cc([C@H]3CN4CC[C@H]3C[C@@H]4CNC(=O)Nc3cccc4ccccc34)n(C)n2)cc1OC	45µM*	?	i	3%
COCCOCC(=O)N1CCC2(CC1)c1nccn1-c1ccccc1CN2CC(C)C	-15%	i	i	-14%
COCc1cc(N2CCN(C)C3(CCC(=O)N(C)CC3)C2)ncn1 (centres undefined)	-16%	-7%	i	14%
Cc1ncc2c(n1)C[C@@H]1CC[C@H]2N1C(=O)c1cnccn1	1%	i	i	0%
O=[N+]([O-])c1ccc(Cl)nc1N1CC2CCC(C1)N2CC(F)(F)F	40µM*	?	.	.
Cn1nc(-c2cccs2)cc1[C@H]1CN2CC[C@H]1C[C@@H]2COC(=O)Nc1cccc(C(F)(F)F)c1	0%	-3%	i	1%
CCOCCCNC(=O)N1[C@H]2CC[C@@H]1c1cnc(-c3ccc(F)cc3)nc1C2	?	?	i	?
O=C1NC2(CCCN(Cc3ccncc3)C2)COc2ccccc21 (centres undefined)	71µM*	32µM*	i	-18%[70.6 µM]
COc1ccc(NC(=O)NC[C@H]2C[C@@H]3CCN2C[C@@H]3c2cc(-c3ccc(OC)c(OC)c3)nn2C)cc1	?	?	i	8%
CC(C)CN1Cc2ccccc2-n2ccnc2C12CCN(C(=O)c1ccco1)CC2	45µM*	?	i	-15%
CC(C)CN1Cc2ccccc2-n2ccnc2C12CCN(C(=O)c1cccc(F)c1)CC2	35µM*	?	i	-18%
COc1cc2c(cc1OCC1CC1)NC(=O)C21CCN(c2cc(NC3CC3)ncn2)CC1	89µM*	25µM*	i	-9%[70.6 µM]
COc1ccc(C(=O)NC[C@H]2C[C@@H]3CCN2C[C@@H]3c2cc(-c3cccs3)nn2C)cc1	?	?	i	-3%
COc1cc2c(cc1OCC1CC1)NC(=O)C21CCN(Cc2ccccc2O)CC1	?	40µM*	i	-17%[70.6 µM]
Cc1ccccc1-c1ccc2n(c1=O)C[C@H]1C[C@@H]2CN(C(=O)c2cnccn2)C1	89µM*	-1%[174 µM]	i	1%[70.6 µM]
CC(C)CCN1CCC2(CNS(=O)(=O)c3cccnc3O2)C1 (centres undefined)	1%	i	.	.
CC(C)CN1Cc2ccccc2-n2ccnc2C12CCN(C(=O)c1ccoc1)CC2	?	?	i	-21%
COc1cc2c(cc1OCc1ccccc1)NC(=O)C21CCN(C(=O)c2cccnc2)CC1	50µM*	?	i	?
Cc1ccnc(N2CC3CCC(C2)N3CC(F)(F)F)c1[N+](=O)[O-]	?	-19%	.	.
